# Assay outcomes: PubChem BioAssay, several laboratories
# Bim-Mcl-1 = inhibitors of Bim-Mcl-1 interaction, human; Bead-based flow cytometry, Bim peptide-Mcl-1 binding; AID 1009; Q07820; inhibition, % at 10 µM; 0.1% of 190,000 active; in the data active = inhibition above about 40%;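 note: 0% = no compound tracer wells and 100% = peptide blocker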
# Target sequence (Q07820 whole entry, looked up): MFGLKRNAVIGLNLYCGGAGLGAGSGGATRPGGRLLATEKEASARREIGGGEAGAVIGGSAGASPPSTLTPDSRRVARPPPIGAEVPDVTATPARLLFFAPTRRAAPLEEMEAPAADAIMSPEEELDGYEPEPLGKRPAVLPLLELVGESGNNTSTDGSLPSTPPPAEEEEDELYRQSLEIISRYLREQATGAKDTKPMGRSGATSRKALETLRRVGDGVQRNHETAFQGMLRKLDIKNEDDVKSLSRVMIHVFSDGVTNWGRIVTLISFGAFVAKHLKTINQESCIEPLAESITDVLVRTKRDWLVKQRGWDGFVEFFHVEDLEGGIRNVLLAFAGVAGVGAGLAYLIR
# L929 necroptosis = blocks zVAD induced death of L929 cells; L929 zVAD necroptosis rescue, ATP luminescence, 24 h; with zVAD 60 µM; viability rescue, % at 10 µM; 0.38% of 220,000 active; AID 1377;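 active = activation, scaled between plate controls, above about 75%, limit read from the data; inactive = activation under that limit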;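 note: 0% = zVAD with DMSO and 100% = DMSO alone without zVAD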
# MCL1 BIM primary = disrupts human MCL1 binding to BIM-BH3 peptide; Q07820; GST-MCL1 / FITC-Bim-BH3 fluorescence polarization; inhibition, % at 10.9 µM; 0.68% of 320,000 active;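 active = inhibition above the mean inhibition of all tested compounds plus 3 SD, set per campaign, cut at about 40% in these data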;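 note: 0% = DMSO wells and 100% = unlabeled Bim-BH3 peptide control; higher means more loss of mP so more displacement of Bim peptide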
# TNF death inh = TNF-alpha cell death inhibition in Jurkat FADD-/- cells | activation (protection from cell death), % at 10 µM | Jurkat FADD-/- TNF necroptosis rescue, ATP luminescence, 24 h; 0 = TNF only, 100 = no-TNF cells | 0.068% of 220,000 active;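 active = activation, meaning protection from cell death, of at least 50% relative to plate controls; inactive = activation below 50%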;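 note: necroptosis triggered by 40 ng/mL TNF-alpha added together with compound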
# Mcl1-Noxa inh = disrupts binding of human Mcl-1 to Noxa peptide; Q07820; TR-FRET Mcl-1/Noxa peptide binding, 2 h; inhibition, % at 21.7 µM; 1.5% of 220,000 active; AID 1022;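 active = compounds that cut the protein-peptide binding signal by more than 50% relative to plate controls in a single-dose test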;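 note: His-tagged Mcl-1 with rhodamine Noxa BH3 peptide and terbium anti-His antibody; 0% = Mcl-1 plus Noxa peptide wells and 100% = peptide-only wells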
# Mcl1-Bid inh = disrupts binding of human Mcl-1 to Bid peptide; TR-FRET Mcl-1/Bid-Dy647 peptide binding, 1536-well; 0.97% of 220,000 active; AID 1021; Q07820; inhibition, % at 21.7 µM;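 active = compounds that cut the binding signal by more than half at the single screening dose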;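 note: His-tagged Mcl-1 with europium anti-His antibody binding Bid BH3 peptide; 0% = Mcl-1 plus peptide wells and 100% = peptide-only wells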
# An asterisk follows results filed as active; . = no result shown. Compounds with a hit are over-represented: about 2.4% of the library has one in this group of screens.
SMILES,Bim-Mcl-1,L929 necroptosis,MCL1 BIM primary,TNF death inh,Mcl1-Noxa inh,Mcl1-Bid inh
CCOC(=O)c1sc2nc(NC(=O)COc3ccccc3)sc2c1C,-4,-1,-1,3,55*,-5
C[N+]1(CCC(=O)c2ccccc2)CCCCC1,-3,.,-18,2,-12,56*
CC1CN(C(=O)CSc2nc(N)cc(N)n2)CC(C)O1 (stereo not drawn),.,.,-4,.,.,.
CC1CN(C2CCN(S(=O)(=O)c3ccccc3)CC2)CC(C)O1 (stereo not drawn),-4,-1,8,-2,24,34
O=c1cc(C(F)(F)F)oc2c1ccc1ccccc12,6,-1,9,-2,8,6
O=c1/c(=C\c2cc([N+](=O)[O-])cc([N+](=O)[O-])c2O)sc2nc3ccccc3n12,-1,0,-54,1,105*,91*
CCOc1ccc(C(=O)N2CCN(S(=O)(=O)c3cccs3)CC2)c(OCC)c1,.,.,-5,.,.,.
COc1cccc(N/C(SCc2ccccc2Cl)=C(/C#N)C(=O)NCc2cccs2)c1,14,-1,1,3,19,-7
O=C(NCc1ccccc1)c1sc(=S)n2c1[nH]c(=O)c1ccccc12,1,0,15,-1,52*,-21
COc1ccc(-c2cn(CCc3c[nH]c4ccccc34)nn2)cc1,.,.,-8,.,.,.
Cc1cc(O)cc2c1C(=O)/C(=C/c1ccco1)O2,.,.,48*,.,.,.
O=C(Nc1ccc(Cl)c(Cl)c1)Nc1ccccn1,.,.,3,.,.,.
Cn1ncc([N+](=O)[O-])c1C(=O)Nc1ccc(-c2nc3ccccc3[nH]2)cc1,3,18,1,-5,10,-21
COc1ccc(C(=O)N(C)CCCC2CCCC2)cc1OC1CCN(C(C)C)CC1,.,.,7,.,.,.
N#Cc1cccc(N=Cc2c(O)ccc3ccccc23)c1,2,0,3,-7,55*,-22
Cc1cccc(C)c1-n1cccc1/C=C1\SC(=S)N(c2cccc(C(=O)O)c2)C1=O,16,-1,1,-3,51*,52*
N#Cc1c(-c2ccco2)cc(-c2ccc(F)cc2)nc1N,0,1,-10,0,65*,5
CCOC(=O)CSc1nc(N)c(C(=O)Nc2ccc(N(C)C)cc2)s1,-6,3,7,-3,90*,-50
O=C(N/N=C/c1cccc([N+](=O)[O-])c1)c1cccs1,71*,2,0,3,16,7
CC(/C=N/NC(=O)CSc1nnc(SCc2ccccc2)s1)=C\c1ccco1,-5,3,1,-2,51*,6
Cc1ccc2nc(NC(=O)c3ccc(-c4nc5ccccc5s4)s3)sc2c1,0,.,1,0,52*,79*
O=C(CSc1ccsc1[N+](=O)[O-])Nc1cccc(F)c1,0,0,.,4,98*,-47
Cc1ccc2c(Cl)cc(Cl)c(OCC(=O)NCc3ccco3)c2n1,1,-1,.,0,94*,30
COc1cccc(CN(C)C(=O)c2ccc(OCC(=O)N3CCOCC3)c(OC)c2)c1,.,.,-4,.,.,.
CCN(CC)S(=O)(=O)c1cccc(-c2n[nH]c(=S)n2C)c1,0,0,-12,-1,33,-15
SMILES,Bim-Mcl-1,L929 necroptosis,MCL1 BIM primary,TNF death inh,Mcl1-Noxa inh,Mcl1-Bid inh
CC1=CC2=NC(=O)/C(=C/c3coc4ccc(Cl)cc4c3=O)C(=N)N2O1,.,0,-40,-1,6,-25
O=C(COC(=O)Cc1c(Cl)cccc1Cl)Nc1ccc2[nH]c(=O)[nH]c2c1,.,.,-2,.,.,.
COc1ccc(NC(=O)CCC(=O)N2CCOCC2)c([N+](=O)[O-])c1,.,.,5,.,.,.
CC(=O)c1ccc(NC(=O)C(C)n2c3ccccc3c3nc(=O)cc(C)n32)cc1 (stereo not drawn),.,-1,11,4,-4,97*
CNC(=S)Nc1ccc(C)c(NC(=S)NC)c1,-5,1,12,-1,58*,-20
CC(C)(C)N1C(=O)c2ccc(C(=O)O)cc2C1=O,-4,2,10,0,14,11
Cc1ccc(CC(=O)Nc2nccs2)cc1C,.,.,2,.,.,.
CC1(C)CC(=O)C=C(NNC(=O)c2cccnc2)C1,.,1,17,0,-13,-36
CCc1noc(C)c1C(=O)N(C)CC(=O)Nc1ccc(OC)cc1,.,.,3,.,.,.
CN(C)Cc1cc(C(C)(C)C)cc(C(C)(C)C)c1O,.,2,5,-3,-20,-60
COC(=O)CN1CCN(C(=O)c2ccco2)CC1,.,.,1,.,.,.
O=C(N/N=C/C(Br)=C\c1ccccc1)c1ccco1,.,0,-3,-10,14,74*
COc1cccc(-c2nc(NCCN3CCOCC3)c3ccccc3n2)c1O,14,2,-1,-10,51*,-78
Cc1cc(C)n(CC(=O)NCc2cc(-c3nn(C)c(=O)c4ccccc34)ccc2C)n1,-3,0,-2,-2,-9,14
Cc1ccc2nc(/C(C#N)=C/c3ccc(-c4cccc([N+](=O)[O-])c4)o3)[nH]c2c1,0,4,-123,5,80*,36
COc1cccc(NC(=O)CN(C)CC(=O)Nc2ccc(C)c([N+](=O)[O-])c2)c1,.,.,-5,.,.,.
COC(C(=O)Nc1ccc(Br)cc1F)c1ccccc1 (stereo not drawn),-7,1,-6,91*,11,14
Cc1cc(NC(=O)c2noc3c2CCc2ccccc2-3)no1,0,.,-1,.,41,67*
COCC(C)n1c(SCc2ccc(C(=O)OC)cc2)nc2ccccc2c1=O (stereo not drawn),.,.,3,.,.,.
CC(=O)Nc1ccc(NC(=O)[C@@H](NC(=O)c2ccccc2F)C(C)C)cc1,.,.,-8,.,.,.
CCOC(=O)c1ccccc1NC(=O)c1nc2nccc(C)n2n1,-1,-1,-3,-2,9,79*
CC(=O)Nc1ccc2nc(NC(=O)c3ccc([N+](=O)[O-])s3)sc2c1,.,-1,18,-9,73*,18
Cc1ccc(-n2cc(CN3CCCN(C=O)CC3)c(-c3ccc(F)cc3)n2)cc1,-6,3,4,3,12,12
O=C(NCc1ccco1)c1ccc2c(c1)OCCO2,.,.,0,.,.,.
CC(=O)c1ccc(NC(=O)CC2Nc3cccc4cccc(c34)NC2=O)cc1 (stereo not drawn),-1,1,14,-1,83*,-35
O=C1C=C(c2cccc(CO)c2)C[C@@H](c2ccc(F)cc2)C1,.,.,-1,.,.,.
COc1ccc(N(CC(=O)NN=C2CCN(C)CC2)S(=O)(=O)c2ccccc2)c(OC)c1,.,.,-5,.,.,.
Cc1ccc(N(CCC#N)C(=O)CSc2nc3ccccc3c(=O)[nH]2)cc1,.,.,-3,.,.,.
Nc1ccc2c(c1Cl)C(=O)c1ccc(N)c(Cl)c1C2=O,.,43,.,0,87*,46
NS(=O)(=O)c1ccc(CCNC(=O)c2ccc(NS(=O)(=O)c3ccc4[nH]c(=O)[nH]c4c3)cc2)cc1,.,.,3,.,.,.
